Screening results as filed in PubChem BioAssay.
Rows were chosen to be rich in hits. Some 1.9% of all compounds tested hit in one or more screens of this group.
SK-BR-3 tox 24h: SK-BR-3 proliferation inhibitors; actives 0.47% (n = 41,000); viability, % at 10 µM; SK-BR-3 viability, CellTiter-Glo ATP luminescence, 24 h; hits give low values;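 active = viability at or below the median of all test compounds minus 3 SD, in both replicates if run twice, cut at about 45% in these data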;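 note: 100% = median untreated cell wells and 0% = median positive control drug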
TNAP act DEA: activators of human TNAP at intermediate phosphate acceptor. AID 813. 64,000 tested, under 10 active. purified TNAP, CDP-star luminescence, 100 mM DEA, 30 min; hits give high values; scale: 0 levamisole-inhibited, 1 vehicle-only enzyme. P05186. activation factor at 20 µM;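 active = activation factor of at least 2 at 20 µM, relative to controls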
Target sequence (P05186 whole entry, looked up): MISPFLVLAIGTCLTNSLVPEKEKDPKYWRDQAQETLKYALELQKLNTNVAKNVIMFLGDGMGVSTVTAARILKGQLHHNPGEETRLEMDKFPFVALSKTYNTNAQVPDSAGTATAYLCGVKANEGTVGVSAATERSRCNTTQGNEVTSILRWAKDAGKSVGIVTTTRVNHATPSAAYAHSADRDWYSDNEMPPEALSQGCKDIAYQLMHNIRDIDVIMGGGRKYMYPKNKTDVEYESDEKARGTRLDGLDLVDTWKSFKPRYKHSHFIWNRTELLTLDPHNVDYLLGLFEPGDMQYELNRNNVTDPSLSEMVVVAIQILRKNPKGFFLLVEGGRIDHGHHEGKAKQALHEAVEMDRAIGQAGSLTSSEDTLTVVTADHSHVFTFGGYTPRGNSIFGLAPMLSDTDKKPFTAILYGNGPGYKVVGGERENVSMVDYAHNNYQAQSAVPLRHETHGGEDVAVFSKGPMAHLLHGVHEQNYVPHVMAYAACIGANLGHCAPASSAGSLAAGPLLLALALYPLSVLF
Hsp90 inh: displaces geldanamycin probe from tumor Hsp90. P07900. NCI-N417 lysate Hsp90, Cy3B-geldanamycin FP displacement. inhibition, % at 30 µM. actives 0.35% (n = 64,000). AID 429;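 active = inhibition above 50%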;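 note: 0% = tracer plus lysate wells and 100% = tracer alone without lysate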
BAP1 inh: inhibitors of human BAP1 deubiquitinase. Q92560. recombinant BAP1, Ub-AMC hydrolysis fluorescence kinetic; hits give low values. activity remaining (% of control), % at 20 µM. actives 0.48% (n = 72,000);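 active = activity remaining at or below 50% of control, provided the compound also passes the data quality filters; inactive = the rest, including low values that fail the filters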;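 note: 100% = DMSO wells rate and 0% = substrate alone blank rate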
HER2 expr 66K: lowers expression of human Her2 kinase; SKBR-3 HER2 protein level, AlphaScreen, 18-24 h; hits give low values; HER2 level % of control, % at 10 µM; actives 0.69% (n = 65,000);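 active = HER2 level under 5% of the carrier-only control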;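 note: 100% = DMSO carrier and 0% = 500 nM PU-H71 HSP90 inhibitor; lower value means stronger loss of Her2 protein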
S1P1 ag-PAM: activates or potentiates agonism at human S1P1 receptor. P21453. S1P1 CRE-bla cells, forskolin, beta-lactamase FRET, potentiator mode; S1P1 agonist co-added at EC20, 2 nM; 100% = saturating reference agonist, 0% = basal. activation, % at 9.5 µM. actives 0.57% (n = 56,000). AID 449;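 active = activation above a cutoff set at the mean activation of all tested compounds plus 3 SD, cut at about 54% in these data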;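 note: forskolin at 4 µM as EC80 and the EC20 agonist is SEW2871; 100% = SEW2871 at its EC100 plus forskolin at EC80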
* marks the source's active call; other numbers are inactive results; / = no result given.

SMILES	SK-BR-3 tox 24h	TNAP act DEA	Hsp90 inh	BAP1 inh	HER2 expr 66K	S1P1 ag-PAM
CSc1nsc(SC)c1C(=O)N1CCN(S(=O)(=O)c2ccc(C)cc2)C1C (stereo unspecified)	44*	1	4	113	35	5
O=C(O)CNS(=O)(=O)c1ccc(Br)s1	91	1	-2	100	101	10
Oc1ccc2ccccc2c1C=NCc1cn2ccsc2n1	/	0.9	9	107	-11*	-20
Cc1ccc2[nH]c(=O)c(CN(Cc3cccnc3)C(=O)c3ccncc3)cc2c1	99	0.9	-3	68	91	5
Cc1cc(C(=O)CSc2nnc(-c3ccncc3)n2-c2ccccc2)c(C)n1C	/	0.9	-1	118	87	97*
Cc1cc(-n2c(C)cc(C(=O)CSc3nnc4sc5ccccc5n34)c2C)no1	/	0.9	-3	98	112	-10
Cc1nc2sc(-c3ccccc3)cc2c(=O)n1-n1cccc1	/	0.9	-3	86	84	60*
Cc1oc2cc(O)cc(O)c2c(=O)c1-c1ccc2c(c1)OCCCO2	/	1	-3	84	124	93*
CC(=O)Nc1cnc2ccccc2n1	122	0.9	56*	82	87	0
Cc1ccc(-n2c(C)cc(C(=O)COC(=O)c3c(C)noc3C)c2C)cc1	/	1	-3	72	81	62*
c1ccc(CSc2nnc(-c3c[nH]c4ccccc34)o2)cc1	/	0.9	1	67	52	98*
c1ccc(SCc2nc(-c3cccnc3)no2)cc1	76	0.9	-4	75	56	/
CCCc1[nH]n(-c2nc3ccccc3s2)c(=O)c1C=NCCN1CCOCC1	86	0.9	-1	92	88	3
COc1ccc(NS(=O)(=O)c2ccc3c(c2)CCC(=O)N3)c(OC)c1	89	1	11	102	120	9
CCOC(=O)CN1C(=O)NC2NC(=O)NC21 (stereo unspecified)	80	1	-2	117	96	-3
O=C1C2C3C=CC(C3)C2C(=O)N1CNc1ccc(O)cc1 (stereo unspecified)	97	0.8	61*	111	90	-8
COc1cc(NCCCC(C)O)c2ncccc2c1 (stereo unspecified)	/	/	1	/	/	/
Cc1ccc(-n2ncc3c(N4CCCC(C)C4)ncnc32)c(C)c1 (stereo unspecified)	/	0.9	-2	82	69	73*
COCCn1c(SCC(=O)N2CCCC2)nnc1-c1ccoc1C	79	0.9	-1	98	92	-6
C=Cc1c(C)c2cc3[nH]c(cc4nc(cc5nc(cc1[nH]2)C(C)=C5CCC(=O)O)C(CCC(=O)O)=C4C)c(C)c3C=C	/	/	139*	19*	/	/
CCN(CC)c1ccc2c(c1)oc(=O)c1c(Cl)cc(=O)oc12	/	1	-3	118	-17*	-13
COc1cccc(NS(=O)(=O)c2c(C)cc(C)cc2C)c1	/	0.9	-2	89	81	-7
CC1(C)Cc2c(c(N3CCOCC3)nc3snc(N)c23)CO1	70	1	2	62	42	14
Nc1ccc2ncccc2c1N	88	0.9	101*	53	-19*	-46
Cn1nc(C(=O)Nc2c(-c3ccccc3)nc3sccn23)c2ccccc2c1=O	/	/	-6	133	1.1*	-7
SMILES	SK-BR-3 tox 24h	TNAP act DEA	Hsp90 inh	BAP1 inh	HER2 expr 66K	S1P1 ag-PAM
CCCCCN=Cc1c(C)[nH]n(-c2nc3ccccc3s2)c1=O	/	1	-10	90	-20*	-33
Cc1n[nH]c(C)c1S(=O)(=O)N1CCc2ccccc21	/	0.8	-1	96	61	10
CC(C)N(CCC(=O)c1ccc2ccccc2c1)Cc1ccccc1	/	/	-4	48*	/	/
CN1CCN(CC(=O)Nc2nc(-c3ccccc3)cs2)CC1	82	0.9	-1	76	98	-8
Nc1ccc2ncccc2c1	100	0.9	70*	99	128	-8
O=C1CCCC2=C1C(c1c(Cl)nc3sccn13)C1=C(CCCC1=O)N2	/	1.1	-2	103	127	6
COc1cc2c(C(=O)NCc3ccc4c(c3)OCO4)cn(CC(C)C)c(=O)c2cc1OC	25*	0.9	-3	115	25	-35
CCOc1ccc(-c2nnn(CC(=O)Nc3cc(OC)ccc3OC)n2)cc1OCC	88	1	0	97	90	-13
Cn1c(=O)c2c(nc(CN3CCN(Cc4ccccc4)CC3)n2Cc2ccc(F)cc2)n(C)c1=O	/	0.9	-3	93	99	-20
CCOc1ccc(-c2nnn(CC(=O)c3cc(OC)ccc3OC)n2)cc1	91	1	1	/	-14*	18
COc1ccc2nc(NC(=O)CSc3nc4cccnc4n3C)sc2c1	/	1	-2	81	36	18
Cc1ccc(CNC(=O)Cn2c(=O)oc3ccccc32)o1	38*	0.9	2	96	117	7
COc1ccc(OC)c(S(=O)(=O)Nc2ccc(O)c3ccccc23)c1	/	0.7	16	58	1.2*	/
Cc1ccc(NC(=O)Cn2c(=O)n(CCCCC(=O)NCc3ccco3)c(=O)c3ccccc32)cc1	43*	1	-6	95	41	-10
COc1ccc(C(c2nnnn2Cc2ccc(F)cc2)N2CCN(c3ccccc3)CC2)cc1 (stereo unspecified)	83	0.9	0	60	68	-24
Cc1ccccc1-c1nnc(SCc2ccccc2)o1	84	0.8	1	81	56	/
O=C(NCc1ccco1)C(Cc1ccccc1)N1C(=O)C2C3C=CC(C3)C2C1=O (stereo unspecified)	/	1	-2	89	100	11
CCCCn1nnnc1SCC(=O)c1ccc(C)c(C)c1	88	0.9	0	83	99	84*
Cc1cc(SCC(=O)Nc2c(C)n(C)n(-c3ccccc3)c2=O)n2c(nc3ccccc32)c1C#N	96	/	-9	138	97	-4
CCC(C(=O)NC1CCCC1)N(C(=O)Cn1nnc(-c2ccc(C)o2)n1)c1cnc2ccccc2c1 (stereo unspecified)	/	0.9	-1	122	-8.5*	0
Cc1cc(C(=O)CSc2nnc(-c3ccccc3)n2-c2ccccc2)c(C)n1-c1ncn[nH]1	/	0.9	-2	114	97	90*
COC(=O)Cn1c(CN2CCN(c3ccccc3F)CC2)nc2c1c(=O)n(C)c(=O)n2C	/	0.9	0	98	115	-26
Cc1nc2sccn2c1-c1csc(NCc2ccccc2)n1	72	1	-1	89	79	113*
CCSc1nnc(NC(=O)c2cccc(OCc3c(C)noc3C)c2)s1	87	0.9	/	/	91	/
COc1ccc(C2CC(c3ccc(Br)cc3)Nc3nc(N)nn32)cc1 (stereo unspecified)	103	0.9	-3	69	93	-20
CCOC(=O)c1[nH]c2c([N+](=O)[O-])cccc2c1CC	/	/	/	70	/	/
